Reference: publication PMC4242493, “Sequence specificity incompletely defines the genome-wide occupancy of Myc”
Over roughly 33,000 sequences, “normalized occupancy” has its median near 0.075; the highest 2% begin near 0.095. Many of the other results were omitted from the sample, so the highest values are more common in it than they were.

Target: MaxL homodimer (Homo sapiens, UniProt P61244 1-160)
Test: universal protein-binding microarray (PBM); PBS-based mixture, 10 nM His-tagged protein dimer, 2% milk, 200 ng/uL BSA, 50 ng/uL salmon testes DNA, 0.02% TX-100; detection with Alexa 488 anti-His antibody;; high values mean tight binding
Conditions: protein: recombinant; tags: C-terminal His-tag (pET21a); chain copies: 2; dsDNA, one strand shown
Method in brief: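 His-tagged protein dimer at 10 nM was bound to Agilent 4 x 44 K 'all 10-mer' universal arrays and detected with 10 ng/μL fluorophore-conjugated anti-His antibody on a GenePix 4400A, giving an intensity per 8-mer. Binding occupancy normalises each intensity to the top-ranked one.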

Chain of MaxL homodimer (P61244 whole entry): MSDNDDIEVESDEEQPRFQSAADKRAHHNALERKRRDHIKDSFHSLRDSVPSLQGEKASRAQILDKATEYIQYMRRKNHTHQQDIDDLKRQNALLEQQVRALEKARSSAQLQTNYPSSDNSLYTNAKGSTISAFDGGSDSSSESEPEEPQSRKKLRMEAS

| Sequence | binding signal [normalized occupancy] |
| --- | --- |
| CATTAGCG | 0.0779 |
| GCGTGGTA | 0.111 |
| CACCCACA | 0.0789 |
| AATTACGG | 0.0744 |
| GGAGACAA | 0.0754 |
| CCGCGTAC | 0.0726 |
| GACATTGC | 0.0757 |
| GCATGACC | 0.0988 |
| CGAGGGCA | 0.0765 |
| ATGGCTGC | 0.0809 |
| AGATTGGA | 0.0757 |
| CATGGGGG | 0.0995 |
| GATGACCA | 0.0763 |
| AAGACATG | 0.0912 |
| GGCCCACA | 0.0789 |
| ACTCCAGT | 0.0743 |
| TAACGTGA | 0.0935 |
| AACATGGC | 0.0896 |
| ACAAATTG | 0.0753 |
| CCGCATCC | 0.0787 |
| CAACGTGC | 0.122 |
| CACACACG | 0.0916 |
| CGTGTGTA | 0.0944 |
| ACCATATA | 0.0814 |
| GTGAGGGA | 0.0752 |

| Sequence | binding signal [normalized occupancy] |
| --- | --- |
| AACATGGG | 0.0935 |
| CTCGCGTA | 0.0788 |
| AAGGACAC | 0.0757 |
| GCCTACAA | 0.075 |
| GTTAGAAA | 0.0757 |
| ACATGGCG | 0.098 |
| CAGCACGA | 0.0909 |
| CAGCACAC | 0.0857 |
| GAGATCCC | 0.0743 |
| AGCCATGC | 0.0996 |
| CCCCACGC | 0.0979 |
| ATGTGGGC | 0.0919 |
| GCGACAGC | 0.0756 |
| ACACGCAC | 0.0931 |
| GCATGTGA | 0.157 |
| ACACATTC | 0.0866 |
| CGAGCGCA | 0.0729 |
| CCATGGGG | 0.0949 |
| CCGTGGAG | 0.0796 |
| AGCATGCG | 0.124 |
| ATAACACA | 0.0874 |
| AGTGTGAC | 0.089 |
| GATTTAGA | 0.0724 |
| ACTTTACC | 0.0744 |
| AATGCGGA | 0.0802 |

| Sequence | binding signal [normalized occupancy] |
| --- | --- |
| GGTCGGAC | 0.0772 |
| GTCTTCAA | 0.0773 |
| GTCATGCA | 0.0869 |
| CCACGCTC | 0.0965 |
| AAGTGATA | 0.0795 |
| ACGCACGA | 0.091 |
| ACGTGCTA | 0.109 |
| ACCGCGTA | 0.0727 |
| CTGGTCAC | 0.0773 |
| TCGTGAGA | 0.0809 |
| TACGAACA | 0.0754 |
| ACCCTGCA | 0.0751 |
| AACATACG | 0.0835 |
| CAAACGTA | 0.0729 |
| CTGGCACA | 0.0744 |
| ACGTGGCT | 0.101 |
| AATCTAAC | 0.0749 |
| AATTTGGG | 0.0765 |
| ACAATGTC | 0.079 |
| AGCATAGG | 0.0718 |
| CGTTATAA | 0.079 |
| CTTGCACA | 0.0801 |
| ACCATGTG | 0.225 |
| CATGCAGG | 0.097 |
| CGACCCTC | 0.0724 |

| Sequence | binding signal [normalized occupancy] |
| --- | --- |
| ACATGCCG | 0.103 |
| ATTGATAA | 0.0774 |
| AAGTGGTG | 0.0758 |
| CATGCGCC | 0.111 |
| AGCGTGAG | 0.091 |
| AAGATCTT | 0.0757 |
| CAGATGCG | 0.078 |
| TGATTCCA | 0.0829 |
| GACACTTA | 0.0771 |
| ACATGTAG | 0.101 |
| CCATGAGA | 0.0896 |
| AGCATGTG | 0.164 |
| GTACGGAA | 0.0756 |
| AGGACAAG | 0.0738 |
| GTCGCTGA | 0.0755 |
| ACTAAGAC | 0.0733 |
| ATCATGTA | 0.0811 |
| CCTCGCCG | 0.0725 |
| AAGTGCAG | 0.0763 |
| GATTCACC | 0.0757 |
| CTTGTCAC | 0.0759 |
| ACACGATG | 0.0969 |
| CAAGTGGG | 0.0807 |
| AGTAGTAG | 0.0786 |
| AGTACTAA | 0.0769 |

| Sequence | binding signal [normalized occupancy] |
| --- | --- |
| GTGTGCAA | 0.0818 |
| AACATGCG | 0.101 |
| CCACACGG | 0.0835 |
| CGTGGTTC | 0.0858 |
| GGTACGAC | 0.0721 |
| AACCAAGT | 0.0721 |
| ATTGCGAA | 0.074 |
| CGCTCGAG | 0.0757 |
| ACCATGGC | 0.0734 |
| ACGTACAG | 0.0776 |
| CCTTGTCC | 0.0743 |
| TGATGGCA | 0.08 |
| AGATGCCA | 0.0772 |
| ACCTTCAA | 0.0719 |
| CGGTGGAA | 0.0725 |
| CGCGTGGC | 0.154 |
| AAGGTTTA | 0.0757 |
| CCCGTGGC | 0.0811 |
| ACGTGTCG | 0.106 |
| CGACCCAC | 0.0808 |
| GACGTGCA | 0.0797 |
| CAGTAAAC | 0.0746 |
| CTTGATGA | 0.0755 |
| ACAACATC | 0.0778 |
| ACATGGAA | 0.0918 |

| Sequence | binding signal [normalized occupancy] |
| --- | --- |
| GATGCGGC | 0.0788 |
| ACGCGCGA | 0.0786 |
| GGATGTGA | 0.0786 |
| GACGCTGC | 0.0724 |
| AGGATGTG | 0.0831 |
| ACGTGAAT | 0.0824 |
| ACTTTGTG | 0.0718 |
| ATAACATG | 0.0981 |
| ACGTGAGC | 0.107 |
| AACGCGTG | 0.123 |
| AAGCACGA | 0.0867 |
| CTAACATC | 0.0796 |
| CGGTGTAC | 0.0764 |
| ACATGAGT | 0.09 |
| ACCACCTG | 0.106 |
| GGCGTCGA | 0.0725 |
| GTTTCGCA | 0.0757 |
| ATGACATC | 0.0827 |
| CACGCGAC | 0.131 |
| CATGCGAC | 0.109 |
| ACCATGGA | 0.0861 |
| AACATGCA | 0.0927 |
| AAGGTGTA | 0.0773 |
| ATGCCAAA | 0.0777 |
| TAGTTTGA | 0.0723 |

| Sequence | binding signal [normalized occupancy] |
| --- | --- |
| ACCACACG | 0.0972 |
| GGCATGCC | 0.0932 |
| ATGTGGTA | 0.0922 |
| ACCGTGCT | 0.0773 |
| TAGACCTA | 0.0731 |
| AGCCACGG | 0.0742 |
| ATGCCACC | 0.0841 |
| AACGTGAT | 0.11 |
| GAATGCCC | 0.0765 |
| GATCATGA | 0.0863 |
| CATGTGCG | 0.181 |
| CCATGCAG | 0.0965 |
| CATCATGC | 0.0995 |
| CATGAGTA | 0.0969 |
| CCCACAAA | 0.075 |
| ACGTAGCG | 0.0805 |
| CACCTGGC | 0.103 |
| AACGTTAC | 0.0772 |
| CGAGGTGA | 0.0813 |
| CCGTGGAC | 0.0739 |
| ATTCCATC | 0.0772 |
| ACGCCACT | 0.0784 |
| ATGGCACG | 0.0985 |
| ACTTGTAG | 0.073 |
| CTGTGCAC | 0.0869 |

| Sequence | binding signal [normalized occupancy] |
| --- | --- |
| AACATCTC | 0.0748 |
| ACCGCTAC | 0.0748 |
| ATGCCACA | 0.0905 |
| CGCGTTGC | 0.0781 |
| GATGAAAC | 0.0811 |
| ACGTGGAC | 0.106 |
| GTATGTTA | 0.0849 |
| AGGTTCTA | 0.0755 |
| GACGTGCC | 0.0841 |
| CTGGGGAA | 0.0741 |
| ACCCACGG | 0.0796 |
| GGGCTGTA | 0.0762 |
| CATGTGCA | 0.149 |
| ATTAGCGG | 0.0719 |
| CGCACGCC | 0.0878 |
| AATTAATC | 0.0741 |
| ACACATTA | 0.0926 |
| TTACTAAA | 0.0728 |
| CACAAGAG | 0.0792 |
| CATGCATC | 0.0997 |
| ATGTCACA | 0.0852 |
| CATGCTAA | 0.091 |
| CGTAGCAG | 0.0734 |
| AGCGTTCA | 0.0757 |
| ATGTGCGA | 0.0863 |

| Sequence | binding signal [normalized occupancy] |
| --- | --- |
| AAAAGGGA | 0.0725 |
| GTGTGTTA | 0.0835 |
| AATGCACA | 0.0785 |
| AGACATGG | 0.0832 |
| AATGCAGA | 0.0752 |
| ATAGTCTG | 0.0754 |
| AAAAATGG | 0.078 |
| GCATCACA | 0.0871 |
| AGCATAAC | 0.0787 |
| ACAGGCAT | 0.0804 |
| CCTGCGCA | 0.0738 |
| CCGCGTGC | 0.145 |
| GTTTCTTA | 0.0733 |
| CACATGTG | 0.216 |
| CAAGCGTG | 0.104 |
| AAATGGTA | 0.0806 |
| AGATGAGG | 0.0788 |
| CCAGTTGC | 0.0718 |
| AACTTATT | 0.0797 |
